Experimental findings from PubChem BioAssay (NCI) are described below.

About 83,000 compounds went through this panel and 20% of them were active in at least one assay; those are over-represented in the sample as a whole.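 How to read the values: 0–100, growth inhibition (40 = 60% inhibited); 0, no net growth; -100 to 0, cell death (-40 = 40% of starting cells died; -100 = all dead).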 The source made the active and inactive calls. How the source made its calls: active means growth percent below 10; inactive means the rest.

The experiment has as its system NCI/ADR-RES ovarian. The experiment is described as follows: NCI-60 one-dose screen, 48 h (100 = growth as untreated, 0 = no growth, -100 = all killed). To be noted: 10 µM unless noted.
Regarding `ClC(Cl)c1nc(-c2cccs2)n2nc(-c3ccccc3)cc2n1`, the growth is -20.7% (active).
Next, `O=C(COc1ccc(C2SCC(=O)N2c2ccccc2)cc1)c1ccccc1` (centres undefined): 96.5% (inactive); `c1ccc(-c2n(Cc3ccc4ccccc4c3)c3c4ccccc4c4ccccc4c3[n+]2Cc2ccc3ccccc3c2)cc1`: -4.33% (active); `O=C1[C@@H]2Cc3c([nH]c4ccccc34)[C@H](c3c(Cl)cccc3Cl)N2C(=O)CN1C1CCN(Cc2c(F)cccc2F)CC1`: 85.3% (inactive).
On to `NCCN1CCN(c2nc(-c3ccccc3)nc3nc(-c4ccccc4)oc23)CC1`, for which the growth was -45.3% (active).
Then `C/C(=C(/C)C1CC1CCN(C(=O)c1ccccn1)S(=O)(=O)c1ccc(C)cc1)C1CCCCC1` (centres undefined), with 81.9% (inactive); and `Cc1nn(-c2ccccc2)cc1/C=N/Nc1nc(Nc2ccccc2)nc(Nc2ccc(S(N)(=O)=O)cc2)n1`, with 76.4% (inactive).
Next, `Brc1cccc(/C=N/Nc2nc(N/N=C/c3cccc(Br)c3)nc(N3CCOCC3)n2)c1`: 41.8% (inactive); `COc1cc(/C=C2\SC(=O)NC2=O)ccc1OCC(=O)Nc1ccc(C(=O)/C=C/c2cc3ccccc3nc2Cl)cc1`: 97.9% (inactive); `O=c1oc2ccc(-c3ccc(F)cc3F)cc2c(=O)n1-c1ccc(F)c(F)c1`: 3.65% (active).
Then `CC[C@@](C)(NC(=O)C(C)(C)NC(=O)[C@@H](NC(=O)[C@@H]1CCCN1C(=O)C(C)(C)NC(=O)[C@H](CC(C)C)NC(=O)CNC(=O)C(C)(C)NC(=O)[C@@H](NC(=O)C(C)(C)NC(=O)[C@H](CCC(N)=O)NC(=O)[C@H](C)NC(=O)C(C)(C)NC(=O)[C@H](C)NC(=O)C(C)(C)NC(=O)[C@@H]1CCCN1C(=O)C(C)(C)NC(C)=O)C(C)C)C(C)C)C(=O)N[C@@H](CCC(N)=O)C(=O)N[C@@H](CCC(N)=O)C(=O)N[C@H](CO)Cc1ccccc1`, with 100% [4.25 µM] (inactive).
For `O=C(/C=C/c1cn(-c2ccccc2)nc1-c1ccc(Cl)cc1)c1cc2ccccc2oc1=O`, the growth is 71.9% (inactive).
For the compound `CCN1C(=O)N(CC)C2SC(N/N=C/c3ccc(OC)cc3)=NC21` (centres undefined), the growth is 2.95% (active).
Take `O=C(O)c1ccc(-n2cc(CNc3ccc(F)cc3)c(-c3ccc(C(F)(F)F)cc3)n2)cc1`: the growth is 87% (inactive).
For `COc1cc(/C=C/C(=O)c2ccc(NC(=O)COc3cccc4cccnc34)cc2)cc(OC)c1OC`, the growth is 71.7% (inactive).
Next, `COc1cc(CNC(=O)Cc2ccccc2[N+](=O)[O-])ccc1OCC(=O)NO`: 106% (inactive); `Oc1ccc(CSc2nnc(-c3cnccn3)o2)c2cccnc12`: 33% (inactive); `O=C(NCCCNc1cc(-c2cn(-c3ccccc3)nc2-c2cccc(O)c2)ccn1)Nc1ccc(F)cc1`: 20.9% (inactive).
Next, `COc1ccc(-c2nn(-c3ccccc3)cc2/C=C/C(=O)c2ccc(NC(=O)CCCCCCC(=O)NO)cc2)cc1`: 97.8% (inactive).
Then `O=C1[C@H]2Cc3c([nH]c4ccccc34)[C@@H](c3c(Cl)cccc3Cl)N2C(=O)CN1C1CCN(Cc2ccccc2)CC1`, with 92.8% (inactive); and `COc1cccc(/C=C/C(=O)c2ccc(NC(=O)COc3cccc4cccnc34)cc2)c1`, with 90.8% (inactive).
Turning to `CCCC(=O)NC(c1cccnc1)c1cc(Cl)c2cccnc2c1O` (centres undefined), the growth is 10.2% (inactive).
Next, `C/C(=N/Nc1nc(N/N=C(/C)c2ccc([N+](=O)[O-])cc2)nc(N2CCOCC2)n1)c1ccc([N+](=O)[O-])cc1`: 68.7% (inactive).
Consider `Oc1ccc(CSc2nnc(-c3cnccn3)n2-c2ccccc2)c2cccnc12`, for which the growth was 10.9% (inactive).
Then `CCOC(=O)C1=C(C)Nc2nc3ccccc3n2C1c1ccccc1` (centres undefined), with 92% (inactive).
Then `Oc1ccc(CSc2nnc(-c3ccc(Br)cc3)o2)c2cccnc12`, with 13.4% (inactive); and `CNC(=O)c1cc(N2CCc3cc(NC(=O)Nc4ccc(Cl)c(Cl)c4)ccc32)ccn1`, with 93% (inactive).
Next, `COc1cc2cc(Oc3ccc(NC(=O)Nc4cc(C(F)(F)F)cc(C(F)(F)F)c4)cc3)c(C)nc2cc1OCCN(C)C`: 109% (inactive); `Cc1cc(O)c(=O)cc2c1C[C@H]1CC(C)(C)/C=C/C[C@]3(C)Oc4cc(=O)c(O)cc(C)c4C[C@H]3C[C@H](O)[C@@]1(C)O2`: 1.38% (active).
Turning to `COc1ccc(-c2nnc(SCc3ccc(O)c4ncccc34)n2-c2ccccc2)cc1`, the growth was 4.3% (active).
Then `O=C(CCCCCCN1CC(=O)N2[C@@H](c3ccc(Cl)c(F)c3)c3[nH]c4ccccc4c3C[C@H]2C1=O)NO`, with 101% (inactive).
For the compound `Oc1ccc(CSc2nnc(-c3ccccc3)n2-c2ccccc2)c2cccnc12`, the growth was 8.58% (active).
Next, `Cc1ccc(NC(=O)c2ccc(CN3CCN(C)CC3)c(C(F)(F)F)c2)cc1Oc1ccc(-c2[nH]nc3ncnc(N)c23)cc1`: 52% (inactive).
Then `CC(c1ccccc1)N1C(=O)/C(=C/c2csc(C#N)n2)SC1=S` (centres undefined), with 97.5% (inactive).
Next, `O=C(COc1ccc(C2SCC(=O)N2c2ccc(F)cc2)cc1)c1ccccc1` (centres undefined): 94.2% (inactive); `COc1ccc(-c2nnc(SCc3ccc(O)c4ncccc34)o2)cc1`: 16.9% (inactive); `O=c1[nH]c(CNc2ccc(NCc3c(-c4ccccc4)no[n+]3[O-])cc2)nc2c1cnn2-c1ccccc1`: 60.6% (inactive).
Regarding `COc1ccc(N)cc1C(=O)Nc1cccc(-c2cc(=O)c3c(OC)c(OC)c(OC)cc3o2)c1`, the growth was 60.7% (inactive).
Then `CCCC(=O)NC(c1cccnc1)c1cc(C(C)=O)c2cccnc2c1O` (centres undefined), with 30.4% (inactive).
